Here are results for 97 compounds from PubChem BioAssay AID504329 (Southern Research Specialized Biocontainment Screening …, 2011).

Molecules are shown by their SMILES. The whole screen tested about 340,000 compounds, of which about 1,000 (0.29%) were called active. These entries were drawn from the full list. Results with a measured potency or affinity are listed apart. Values without a mark were called inactive. Rule as the data show it: inconclusive = inhibition above about 27% without an active follow-up result; inactive = below that.

A short description of the assay: NS1A inhibition, H1N1 influenza, cell based functional assay (AID 504329). The conditions noted are these: percent inhibition, at 12.5 µM, stronger effect = higher value.
With `Cc1ccc(S(=O)(=O)Nc2c(NC3CCCCC3)c3ccccc3oc2=O)c(C)c1`, the inhibition (usually the drop in the measured response relative to a control, in per cent) is 0.02%.
To `Cc1ccn(CCC(=O)N2CCCC(CCC(=O)N3CCN(c4ccccn4)CC3)C2)n1` (configuration not stated) belongs -2.86%; to `Cc1cc(C)c(NC(=O)CNC(=O)COC(=O)CNC(=O)c2ccc(Cl)cc2Cl)c(C)c1`, -0.98%.
In the case of `CCOC(=O)N1CCC(NS(=O)(=O)c2cc(Br)cc3c2N(C(=O)CC)CC3)CC1`, the inhibition was 7.36%.
With `Cc1ccc(Nc2c(-c3ccccn3)nc3cc(C)ccn23)cc1`, the inhibition is 53%.
Regarding `Cc1ccn2c(Nc3ccccc3)c(-c3ccccn3)nc2c1`, the inhibition is -0.92%.
On to `Cc1ccccc1Nc1c(-c2ccccn2)nc2c(C)cccn12`, for which the inhibition was -0.06%.
Regarding `Cc1cccc(C)c1Nc1c(-c2ccccn2)nc2ccccn12`, the inhibition was 29.7%.
To `CCOC(=O)CN(C(=O)c1snc(C(N)=O)c1N)C(C(=O)NC1CCCCC1)c1ccc(F)cc1` (configuration not stated) belongs 1.16%; to `COc1ccc(C(=O)N/C(=C\c2cn(C)c3ccccc23)C(=O)NCCCn2ccnc2)cc1OC`, 4.02%.
Then `O=C(NCCc1ccc(Cl)cc1)C(=O)c1c[nH]c2ccccc12`, with -31.4%; and `O=C(Nc1ccc(N2CCOCC2)cc1)C1CCCCN1S(=O)(=O)c1ccccc1` (configuration not stated), with -25.6%.
To `c1cc(CNCCN2CCNCC2)ccn1` belongs -2.65%; to `c1ccc(CN2CCNCC2)nc1`, 2.99%.
Take `CN(CCCNC(=O)CCC(=O)N1CCOc2ccc(Cl)cc21)Cc1ccccc1`: the inhibition was 3.8%.
As for `O=C(CN1C(=O)NC2(CCc3ccccc32)C1=O)c1cccs1` (configuration not stated), the inhibition was -5.04%.
Then `COc1ccccc1/C=N/Nc1nc(C)cc(C)n1`, with -18.3%; and `COc1ccc(Cc2nccc3cc(OC)c(OC)cc23)cc1OC`, with 0.89%.
With `COc1ccc(CCN=Cc2ccccc2O)cc1OC`, the inhibition is -18.6%.
For the compound `CCc1ccc2[nH]c3nc(N/N=C/c4ccc(O)cc4O)nnc3c2c1`, the inhibition was 1.89%.
Then `COc1ccc(/C=N/Nc2nnc(Cc3ccc(OC)c(OC)c3)c(=O)[nH]2)cc1OC`, with -2.26%.
To `COc1ccc(Cc2nc3ccccc3n2CC(=O)N/N=C/c2ccc(C)cc2O)cc1OC` belongs 1.09%; to `COc1ccc(/C=N/Nc2nnc(Cc3ccc(OC)c(OC)c3)c(=O)[nH]2)cc1`, 12.1%.
Then `COc1ccc(Cc2nnc(SC)[nH]c2=O)cc1OC`, with -0.91%; and `COc1ccc(NC2c3ccccc3C(=O)N2c2ccccn2)cc1Cl` (configuration not stated), with 25%.
Regarding `Cn1c(=O)c(=O)n(C)c2cc(S(=O)(=O)NCc3ccc(Cl)cc3)ccc21`, the inhibition was -12%.
Then `O=C(CSc1ccccc1)NNC(=O)c1ccncc1`, with -1.89%.
As to `CC(C)CC(=O)Nc1nnc(S(=O)(=O)Nc2ccccc2)s1`, the inhibition is 0.61%.
Then `CCCCn1c(=O)[nH]c(=O)c2c1nc(-c1ccccc1OC(F)F)n2C`, with -2.54%; and `Cc1ccc(NCC(=O)N/N=C/c2cccn2C)cc1`, with 1.43%.
Then `Cc1cc(N2CCN(CC(O)C(F)(F)F)CC2)c2ccccc2n1` (configuration not stated), with 15.7%; and `CCC(CO)Oc1cc(NCc2cccc(C(F)(F)F)c2)c2ncn(C(C)C)c2c1` (configuration not stated), with -6.24%; and `COCCN(CC1CCCN(C2Cc3ccccc3C2)C1)C(=O)CCC(C)=O` (configuration not stated), with -22.6%.
Take `CN(CC(=O)Nc1ccc(Cl)cc1F)C1=NS(=O)(=O)c2ccccc21`: the inhibition was 5.4%.
For the compound `COc1ccc(S(=O)(=O)Nc2ccc(NC(C)=O)cc2)cc1[N+](=O)[O-]`, the inhibition is 9.65%.
In the case of `COc1cc(CNc2ccc(N3CCCC3)cc2)cc(Cl)c1OC`, the inhibition is 21.3%.
Then `Clc1ccc(CNc2ccc(N3CCN(Cc4ccccc4)CC3)cc2)cc1`, with 20.5%; and `CCOc1c(Cl)cc(CNc2ccc(N3CCCC3)cc2)cc1OC`, with 15.9%; and `CCOc1ccc(CNc2ccc(N3CCCC3)cc2)cc1`, with 21.7%.
As to `COc1ccc(C(=O)Nc2ccc(N3CCN(C(=O)C(C)C)CC3)cc2)cc1[N+](=O)[O-]`, the inhibition was -5.48%.
With `CCOC(=O)C1CCCN(CCC(=O)Nc2ccc(F)c(F)c2)C1` (configuration not stated), the inhibition was -6.65%.
On to `c1ccc(CSC2=NCCCN2)cc1`, for which the inhibition is 5.1%.
`Cc1ccc(NC(=O)CSc2nc3ccccc3c(=O)n2CCCC(=O)N2CCCC2)cc1`: the inhibition is -0.44%.
With `CC1=NN(c2cccc(F)c2)C(=O)/C1=C/c1ccc(N(C)C)cc1`, the inhibition is 15.2%.
In the case of `CCN(CC)c1ccc(/C=C2/C(=O)ON=C2C)cc1`, the inhibition was 22.3%.
Then `COc1ccc(NC(=O)CN(C)CC(=O)NCCc2ccc(F)cc2)cc1`, with -13.6%; and `COCCN(Cc1cc2cccc(C)c2n2nnnc12)C(=O)C(F)(F)F`, with -4.57%; and `CN(CCc1cn[nH]c1)Cc1nc(Cc2ccccc2)no1`, with 3.23%.
Consider `COc1cc(OC)cc(C(=O)Oc2c(CN3CCOCC3)cc(Cl)c3cccnc23)c1`, for which the inhibition is -7.03%.
Take `COc1ccc(CN2CCN(C)CC2)cc1OCc1ccccc1`: the inhibition is 0.12%.
Then `COc1ccc(C(=O)Oc2c(CN3CCOCC3)cc(Cl)c3cccnc23)cc1`, with 6.29%.
Then `Oc1c(CN2CCOCC2)cc(CN2CCOCC2)cc1CN1CCOCC1`, with -23.8%; and `O=C(Oc1c(CN2CCOCC2)cc(Cl)c2cccnc12)c1ccccc1Cl`, with 13.5%.
Then `Oc1c(CN2CCOCC2)cc(-c2ccccc2)cc1CN1CCOCC1`, with 9.91%.
For `O=C(Oc1c(CN2CCOCC2)cc(Cl)c2cccnc12)c1ccccc1`, the inhibition was -7.41%.
Turning to `CN1CCN(Cc2ccc(OCc3ccccc3)cc2)CC1`, the inhibition was -2.13%.
To `CC(/C=C1\SC(=S)N(CCC(=O)Nc2nc(C)cs2)C1=O)=C\c1ccccc1` belongs -4.32%.
For `COc1ccc(/C=C/c2nc(C)c(-c3ccccc3)c(=O)[nH]2)cc1OC`, the inhibition is 2.31%.
For `CCOc1ccc(C2=CSC3=NCCN23)cc1[N+](=O)[O-]`, the inhibition is -15.6%.
To `CCOc1ccc(NC(=S)Nc2ccc(OCc3ccccc3)cc2)cc1` belongs 22%.
With `CCCc1c(C(=O)Nc2ccc(F)cc2F)cnn1-c1ccccc1`, the inhibition is 2.03%.
Then `COc1cc(C(=O)N(C)C2CCCN(Cc3ccccc3F)C2)cc(OC)c1OC` (configuration not stated), with -3.71%.
To `CC(C)Oc1cccnc1N(C)C1CCN(Cc2ccccc2)CC1` belongs 7.67%.
To `COc1cc(CN2CCCCC2)ccc1OCc1ccccc1` belongs -0.75%; to `OC(COCc1ccccc1)CN1CCCC1` (configuration not stated), -16.3%.
As for `c1ccc(COc2cccc(CN3CCCCC3)c2)cc1`, the inhibition was 4.44%.
Then `Oc1c(CNc2ccccc2)cc(COCc2ccccc2)c2cccnc12`, with -1.39%.
As to `CSc1ccc(CN(C)CC(=O)Nc2c(F)cccc2F)cc1`, the inhibition was 4.59%.
In the case of `CC(C)c1ccc(NC(=O)C2=NNC(=O)CC2)cc1`, the inhibition is 8.16%.
Then `O=C(CCCCC(=O)OCC1CCCO1)OCC1CCCO1` (configuration not stated), with -25.2%; and `O=C1COc2ccccc2N1Cc1ccc(Cl)cc1`, with -6.96%.
Then `Cc1c[n+](C)ccc1CC1C([N+](=O)[O-])=C[N-]c2ncnn21` (configuration not stated), with -6.38%; and `O=C(Cc1ccc(O)cc1)NCCNC(=S)NCc1ccccc1`, with -12.1%; and `O=c1oc2ccccc2cc1-c1ccccc1`, with -7.16%.
For the compound `O=Cc1c(-c2ccccc2)cc2oc3ccccc3cc1-2`, the inhibition is 10.8%.
As to `O=C(Cc1ccccn1)Nc1ccccc1`, the inhibition was -8.73%.
Take `S=C(NCc1ccccn1)Nc1ccccc1Cl`: the inhibition was -10.4%.
To `CCOc1ccc(NC(=O)CC(c2ccccc2)c2ccc(F)cc2)cc1` (configuration not stated) belongs -2.67%; to `O=C(NCc1ccccn1)Nc1ccccc1Cl`, -1.88%; to `Cc1ccc(NC(=O)C(NCc2ccccn2)c2ccccc2)cc1` (configuration not stated), -1%.
Turning to `CCOc1ccc(NC(=O)NCc2ccccn2)cc1`, the inhibition is -5.82%.
Then `Cc1cc(C)cc(NC(=O)c2ccc(S(=O)(=O)C(F)F)cc2)c1`, with 15.2%; and `COC(=O)C(C)Sc1ccc2nnc(-c3ccccc3)n2n1` (configuration not stated), with 0.68%; and `COc1ccc(NS(=O)(=O)c2ccc3oc(SCc4ccc(F)cc4)nc3c2)cc1`, with -1.81%.
In the case of `O=C(O)c1cc(-c2cccs2)nn1-c1cccc(Cl)c1`, the inhibition is -3.66%.
As for `CC(C)CCNC(=O)CSc1nnc(-c2ccc(S(=O)(=O)N3CCCC3)cc2)n1C`, the inhibition was 1.62%.
On to `O=C(CSc1n[nH]c(-c2cccs2)n1)NCCc1ccccc1`, for which the inhibition is -3.95%.
Take `CN=c1scc(-c2cccs2)n1/N=C/c1ccc(O)c(O)c1O`: the inhibition was 28.1%.
Take `COCCN=c1scc(-c2ccco2)n1/N=C/c1ccc(O)c(O)c1O`: the inhibition is 13.4%.
Then `Cc1ccc(S(=O)(=O)N2CCN(C(=O)C3CCCC3)CC2)cc1C`, with -7.76%.
Then `CCCCC(=O)NC(c1ccc(C(C)C)cc1)c1ccc2cccnc2c1O` (configuration not stated), with -9.31%; and `CCCC(=O)NC(c1ccc(Cl)cc1)c1ccc2cccnc2c1O` (configuration not stated), with -7.24%.
Then `CCCCC(=O)NC(c1ccccc1)c1ccc2cccnc2c1O` (configuration not stated), with 17.1%.
As to `CCCCC(=O)NC(c1ccc(N(CC)CC)cc1)c1ccc2cccnc2c1O` (configuration not stated), the inhibition is 11.6%.
`CCCC(=O)NC(c1ccc(C)cc1)c1ccc2cccnc2c1O` (configuration not stated): the inhibition is 4.97%.
Turning to `CCCC(=O)NC(c1ccc(C(C)C)cc1)c1ccc2cccnc2c1O` (configuration not stated), the inhibition was -11.7%.
To `CCc1cc(C(=O)N2CCCC(C(=O)c3ccc(Oc4ccccc4)cc3)C2)n(C)n1` (configuration not stated) belongs -0.31%.
